From PubChem BioAssay
This is a sample that favours compounds with a hit; in the whole collection about 3% have one here.
INS promoter inh – inhibitors of insulin promoter-driven GFP, primary screen, imaging, TRM-6 cells (human fetal islet line), eGFP reporter, cell count | actives 0.9% (n = 130,000) | inhibition, % at 2 µM | reporter expression induced with tamoxifen;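 active means inhibition above the mean plus 3 SD, with well images judged a real hit on visual review, cut at about 60% in these data, passing the limit was not always enough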
ROMK primary – ROMK potassium channel modulators, primary screen, cell-based, thallium flux, MLSMR library; ATP-sensitive inward rectifier potassium channel 1 (Homo sapiens), P48048; Tet-inducible ROMK, thallium flux fluorescence; actives lie on both sides; B-score at 10 µM; actives 2% (n = 130,000); AID 1918, 2009;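 active means signal ratio slope over the read window, or its plate-corrected B-score, at least 3 SD from the plate mean, either direction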;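 further: B-score of the F/F0 ratio slope over 7 to 12 s after thallium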
Target sequence (P48048 whole entry, looked up): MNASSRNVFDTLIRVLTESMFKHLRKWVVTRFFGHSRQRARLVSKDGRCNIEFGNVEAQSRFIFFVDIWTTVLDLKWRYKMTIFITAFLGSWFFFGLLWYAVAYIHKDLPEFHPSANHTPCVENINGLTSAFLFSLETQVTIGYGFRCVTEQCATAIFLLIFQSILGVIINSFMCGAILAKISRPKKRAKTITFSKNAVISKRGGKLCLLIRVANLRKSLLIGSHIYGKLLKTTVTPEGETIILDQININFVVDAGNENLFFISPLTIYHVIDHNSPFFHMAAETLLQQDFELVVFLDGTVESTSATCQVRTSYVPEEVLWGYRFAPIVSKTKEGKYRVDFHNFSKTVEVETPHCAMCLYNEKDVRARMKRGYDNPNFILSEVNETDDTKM
SDO1 yeast rescue – growth rescue of sdo1-depleted yeast, primary screen, S. cerevisiae, bone marrow failure model; AID 817, 2007; actives 0.21% (n = 140,000); S. cerevisiae sdo1-depleted JHY4D growth rescue, OD600 30 h; hits give high values; pdr5 snq2 efflux-pump mutant strain; z-score at 10 µM;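 active means z-score above 3 at both the 24 hr and the 30 hr optical density reads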;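 further: z-score against mean and SD of all compound wells on the same plate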
Measles CPE – compounds protecting cells from measles virus cytopathic effect, primary screen, measles RdRp inhibitor project, single point, MLSMR library, absorbance; protection (pct of control), % at 4 µM; actives 1.5% (n = 140,000); Measles virus-infected cells, CPE protection; AID 841, 2007; in the data active means protection mostly above about 24%, no sharp cut-off; inactive means mostly below about 26%
Starred values were filed as active, the others as inactive.

`O=C(OCn1ncc(Br)c(Br)c1=O)c1ccc(F)cc1` gave INS promoter inh -186, ROMK primary -3.5*, SDO1 yeast rescue -2.8 and Measles CPE 0.
Screening O=C(CSc1nc2ccccc2o1)Nc1ccc(Cl)cc1 returned INS promoter inh 10, ROMK primary 0.45, SDO1 yeast rescue 0.97 and Measles CPE 26*.
`CCNC(=O)/C(C#N)=C/c1c(N(Cc2ccccc2)Cc2ccccc2)nc2ccccn2c1=O` gave INS promoter inh -40, SDO1 yeast rescue 0.13 and Measles CPE 7.
Screening O=C(NC1CCCC1)C(c1ccc(F)cc1)N(Cc1ccc(Cl)cc1)C(=O)CCl (configuration not stated) returned INS promoter inh -32, ROMK primary -0.15, SDO1 yeast rescue -1.1 and Measles CPE 1.
Screening Cc1ccc(/C=C2\CCC3=C2OC(N)=C(C#N)C3c2ccc(C)cc2)cc1 (configuration not stated) returned ROMK primary -4.9*, SDO1 yeast rescue -1.4 and Measles CPE 2.
For Cc1cc2c(c(=O)o1)C(C13C=CC(CC1)C3)C(C#N)=C(N)O2 (configuration not stated) the results were INS promoter inh -50, SDO1 yeast rescue 0.18 and Measles CPE 31*.
COC(=O)c1cc(C(=O)OCC(=O)Nc2ccccc2OC(F)F)cc([N+](=O)[O-])c1 was read as INS promoter inh -12 and SDO1 yeast rescue -0.5.
`O=C(Nc1ccc(NC(=O)c2cc([N+](=O)[O-])ccc2N2CCOCC2)cc1)c1cccs1` gave ROMK primary -0.27.
`O=C(Cc1c2ccccc2nc2ccccc12)c1ccccc1` gave INS promoter inh 61*, ROMK primary 0.072, SDO1 yeast rescue -0.73 and Measles CPE 20*.
For Cc1ccc2nc(-c3cccc(N)c3)[nH]c2c1 the results were INS promoter inh 80*, SDO1 yeast rescue 0.99 and Measles CPE 8.
C[C@@H]1CN(c2nc3nonc3nc2N2CCSCC2)C[C@H](C)O1 was read as ROMK primary 0.62.
Nc1ccc(/C=C/C(=O)c2cccs2)cc1 was read as INS promoter inh -143 and ROMK primary -6*.
For Cc1ccc(O)c(C2=NOC(O)(C(F)(F)F)C2)c1 (configuration not stated) the results were INS promoter inh -20, SDO1 yeast rescue -0.01 and Measles CPE 7.
Nc1nc(C2CCCCC2)cs1 was read as INS promoter inh 38, ROMK primary -0.14, SDO1 yeast rescue 0.12 and Measles CPE 7.
COC(=O)c1nn(-c2ccc(Cl)cc2)c(=O)cc1Sc1ccccn1 was read as SDO1 yeast rescue -0.64 and Measles CPE 28*.
For O=Cc1ccc2noc(-c3ccc(F)cc3)c2c1 the results were INS promoter inh -12, ROMK primary -3.1*, SDO1 yeast rescue 1.6 and Measles CPE 13.
Screening COC(=O)C1=C2SC(C)C(=O)N2C(N)=C(C#N)C1c1ccc(OC)c(OC)c1 (configuration not stated) returned INS promoter inh 82*, SDO1 yeast rescue 0.5 and Measles CPE 11.
CC(NS(C)(=O)=O)C(c1cccs1)N1CCN(C)CC1 (configuration not stated) was read as SDO1 yeast rescue 0.37 and Measles CPE 17.
For O=C(NCc1cccs1)C1CC(c2ccc(Cl)cc2)=NO1 (configuration not stated) the results were ROMK primary 0.66.
Screening CSC(=S)N/N=C/c1ccc(N(C)C)cc1 returned INS promoter inh 27 and ROMK primary 2.7*.
`Cc1nn2c(Nc3ccc(F)cc3)c3c(nc2c1-c1ccccc1)CCC3` gave INS promoter inh 87*, SDO1 yeast rescue 0.05 and Measles CPE 19.
CCOc1ccccc1NC(=O)CCC(=O)Nc1ccccc1OCC was read as INS promoter inh 4, ROMK primary -0.99, SDO1 yeast rescue 0.14 and Measles CPE 8.
For CCc1ccc(S(=O)(=O)NCCc2cn3ccc(C)cc3n2)s1 the results were INS promoter inh -95 and ROMK primary -1.1.
`Cc1cc(SCC(=O)c2ccc3c(c2)OCO3)nc2ccccc12` gave INS promoter inh -11, ROMK primary -0.014, SDO1 yeast rescue -1.4 and Measles CPE 31*.
Cc1cc(C(=O)CSc2n[nH]c(N)n2)c(C)n1-c1ccccc1 was read as INS promoter inh 16, ROMK primary -1.4, SDO1 yeast rescue -0.02 and Measles CPE 26*.
For COC(=O)CNC(=O)CN1C(=O)N(c2cccc(Cl)c2)C(N(O)C(=O)Nc2cccc(Cl)c2)C1(C)C (configuration not stated) the results were INS promoter inh -3, SDO1 yeast rescue 1.4 and Measles CPE 3.
For CC(=O)Nc1cc(ON=C(C)C)cc([N+](=O)[O-])c1 the results were INS promoter inh -193, ROMK primary -0.67, SDO1 yeast rescue 0.76 and Measles CPE 47*.
Screening N#C/C(=N\Nc1ccccc1F)c1nc(-c2ccccc2)cs1 returned INS promoter inh -12 and ROMK primary -1.4.
Cc1cc(C)n2nc(C(=O)NCc3ccccc3)cc2n1 was read as ROMK primary 0.19, SDO1 yeast rescue 1.1 and Measles CPE 43*.
`Cc1cccc2sc(NNC(=O)c3ccc(S(=O)(=O)N4CCCC(C)C4)cc3)nc12` (configuration not stated) gave INS promoter inh 65*, ROMK primary -1.6, SDO1 yeast rescue 0.76 and Measles CPE 3.
For O=C(c1ccccc1[N+](=O)[O-])N1CCC(Cc2ccccc2)CC1 the results were INS promoter inh 34, SDO1 yeast rescue -0.95 and Measles CPE 4.
For CCOC(=O)/C(=N\Nc1ccc(Cl)cc1)Sc1nnc(-c2ccc(OC)cc2)n1C the results were INS promoter inh -29, ROMK primary 1.3, SDO1 yeast rescue -0.18 and Measles CPE 16.
For FC(F)(F)c1cccc(NCc2cn3cccnc3n2)c1 the results were ROMK primary 1.1, SDO1 yeast rescue 1.2 and Measles CPE 55*.
CC(C)(C)NC(=O)CN(C(=O)CS(=O)CC(=O)Nc1ccc(F)cc1)c1ccc2c(c1)OCCO2 (configuration not stated) was read as INS promoter inh 9 and ROMK primary 0.6.
Screening Cc1ccc(Cn2c(=O)c3ccccc3n3nc(C)cc23)cc1 returned ROMK primary -0.89.
CCN(CC)C(=O)C1CCCN(C(=O)Nc2ccccc2)C1 (configuration not stated) was read as INS promoter inh 7, SDO1 yeast rescue 0.55 and Measles CPE 35*.
Screening O=C(NCc1ccco1)C(c1ccccc1)N(Cc1ccccc1)C(=O)Cn1nnc2ccccc21 (configuration not stated) returned INS promoter inh -7, SDO1 yeast rescue 0.47 and Measles CPE 41*.
`Cn1c(=O)n(C)c2cc([N+](=O)[O-])c(N3CCN(S(=O)(=O)c4ccc5ccccc5c4)CC3)cc21` gave SDO1 yeast rescue -1.3 and Measles CPE 33*.
Screening O=C(OCC(=O)N1CCCc2ccccc21)c1cccnc1Cl returned SDO1 yeast rescue -0.03 and Measles CPE 39*.
